Only some compounds are listed: those with a hit (about 1.9% of all), similar ones and a draw of the others.
HTT cytoprotect – Huntington cell model cytoprotection by ATP luminescence; PC12 HTT-Q103 induced, cytoprotection, ATP luminescence, 40 h; Potency, µM (highest dose often 56.4 µM), without a hit: cytoprotection (ATP increase), most hits filed as activators; 0.14% of 230,000 active; AID 1471; note: % of control where 0% means no effect; nearly all actives have a fitted effect of over 45% in size
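Stable PC12 Q103-GFP cells in serum-supplemented, phenol red-free DMEM; induction by tebufenozide at 100 nM final; compound dose series; cell viability quantified luminescently from ATP.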
ERK EGF block – inhibitors of EGF-stimulated ERK signaling pathway; HEK293-V1b, EGF-stimulated phospho-ERK AlphaScreen; Potency, µM (top dose mostly 11.5 µM), without a hit: at the top dose activity change, negative = inhibition, most hits filed as inhibitors; 0.41% of 130,000 active; AID 1454;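 note: plate controls were stimulated vehicle wells for no effect and unstimulated vehicle basal for full effect; nearly all actives have a fitted effect of over 55% in size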
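Stably V1b-transfected HEK293 cells; 30 min compound, then EGF 25 nM final for 5 min at 37C; 10 min lysis; phospho-ERK by AlphaScreen after 5 hr beads at room temperature.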
HTT aggregate – reduces HttQ103-GFP aggregates in PC12 cells | PC12 HttQ103-GFP aggregates, Acumen cytometry, 40 h | Potency, µM (highest dose often 46.1 µM), for the others: top-dose activity change, negative = inhibition, usual class: inhibitors | 1.1% of 220,000 active | AID 1688; note: % is set by controls: 0 for no effect and ±100 for the full control effect; nearly all actives have a fitted effect of over 60% in size
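PC12/HTTQ103-GFP, ecdysone-inducible; teb 100 nM; cpd qHTS titration; GFP aggregates read on laser cytometer, Ex 488/Em 500-530 nm.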
NPSR antag – blocks cAMP signaling of the human neuropeptide S receptor. Potency, µM (top dose mostly 38.3 µM), inactives show at the top dose activity change, negative = inhibition, most hits filed as inhibitors. 1% of 220,000 active. CHO-NPSR cells, cAMP TR-FRET, antagonist mode. Q6W5P4; note: % is set by controls: 0 for no effect and ±100 for the full control effect; nearly all actives have a fitted effect of over 50% in size
Target sequence (Q6W5P4 whole entry, looked up): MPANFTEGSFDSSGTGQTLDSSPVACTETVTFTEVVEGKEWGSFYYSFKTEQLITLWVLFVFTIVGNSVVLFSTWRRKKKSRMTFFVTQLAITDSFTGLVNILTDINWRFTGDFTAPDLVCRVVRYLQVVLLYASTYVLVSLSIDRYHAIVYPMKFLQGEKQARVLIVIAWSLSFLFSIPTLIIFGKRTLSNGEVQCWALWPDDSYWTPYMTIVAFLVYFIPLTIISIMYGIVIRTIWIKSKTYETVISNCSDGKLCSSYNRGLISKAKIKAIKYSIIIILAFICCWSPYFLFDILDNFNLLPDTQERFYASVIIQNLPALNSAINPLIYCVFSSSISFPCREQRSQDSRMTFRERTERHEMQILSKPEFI
IMPase Li cell – IMPase inhibition in cells with lithium potentiation | Potency, µM (titrated, usually from 59.4 µM), for inactives: at the top dose activity, negative = IMPase inhibition, usual class: inhibitors | AID 1457 | CHO-M1 cells, IP1 TR-FRET (IP-One), carbachol + lithium | 0.35% of 210,000 active;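 note: IP1 builds up when IMPase is blocked and the TR-FRET signal falls; plate controls were basal vehicle for no effect and high inhibitor control for full effect; nearly all actives have a fitted effect of over 50% in size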
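Readout is a homogeneous TR-FRET IP1 immunoassay (Ex 320, Em 665 and 620), where raised cytosolic IP1 lowers signal. Cells were CHO-M1 treated 30 min at 37C with test compounds plus a little lithium; AC50 values came from Hill-equation fitting.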
* = called active by the depositor; u = inconclusive; x = not tested or not shown; [ ] = another dose, or the depositor's remark. Calls come from the whole dose curve; as a rule, active = well fitted curve in the direction sought with a large enough effect; inconclusive = small, poorly fitted or top-dose-only effect, or another doubt; inactive = no such curve, though single readings can be large; an effect the other way counts as inactive or inconclusive. Potency is the fitted concentration of half-maximal effect.

SMILES	HTT cytoprotect	ERK EGF block	HTT aggregate	NPSR antag	IMPase Li cell
COc1cccc(/C=N/Nc2ncnc3c2ncn3Cc2ccccc2)c1O	x	12.6µM*	u	7.0%	20.3%
O=C(CSc1nnc(Cn2nnc3ccccc32)o1)N(Cc1ccc(F)cc1)c1ccccc1	27.7%[10 µM]	x	12.6µM*	-29.2%[46.1 µM]	12.7%[38.3 µM]
Cc1nc2ccccc2c(=O)n1/N=C/c1ccc2ccccc2c1O	17.6%[10 µM]	9.8%[57.5 µM]	1.4%[9.22 µM]	24.8%	x
O=C(CCC(=O)Nc1nnc(C2CCCCC2)s1)NCc1cccs1	-20.5%	x	15.0%	5.4%[46.1 µM]	14.1µM*
COC(=O)N1CCC2(CCCN(C(=O)Nc3cccc(F)c3)C2)CC1	u	10.2%	x	x	6.4%
N#C/C(=N\Nc1ccc(Cl)cc1)C(=O)c1ccccc1	-54.8%	x	u	12.6µM*	45.3%[38.3 µM]
CCCCOc1ncnc2c1[nH]c1ccc(OC)cc12	-27.2%	x	4.6%	-2.4%[46.1 µM]	-11.9%[38.3 µM]
O=C1CC(c2ccco2)Cc2c1cnn2-c1nc2ccccc2s1 (centres undefined)	4.7%[10 µM]	1.7%	8.0%	u	12.6µM*
CC(C)=CCC1(CC=C(C)C)C(=O)C(C(=O)c2ccccc2)=C2OC(C)(C)CCC2(CC=C(C)C)C1=O (centres undefined)	-8.7%[10 µM]	x	x	x	x
Cc1nnc2n(-c3ccccc3)c(=O)c3c4c(sc3n12)COC(C(C)C)C4 (centres undefined)	-1.3%	x	-8.6%	-11.4%[46.1 µM]	2.4%[38.3 µM]
Cc1ccc(-n2nnc3c(=O)n(CC(=O)OCc4ccccc4)cnc32)cc1	x	x	0.0028µM*	-0.4%[46.1 µM]	18.2%[38.3 µM]
CN(C)CCN1C(=O)C(O)=C(C(=O)c2cc3ccccc3o2)C1c1cccc(Br)c1 (centres undefined)	-5.8%	x	16.0%	u	11.2µM*
COC1=C(Nc2ccc(OC)cc2)C(=O)c2ccccc2C1=O	-15.0%[10 µM]	12.6µM*	12.6µM*	-29.8%	56.5%
COC(=O)C1=C(C)NC(C)=C(C(=O)OCCN(C)Cc2ccccc2)C1c1cccc([N+](=O)[O-])c1 (centres undefined)	-40.1%	u	-37.8%	10µM*	21.7%
CCCCOCCCNc1ncnc2c1[nH]c1ccccc12	-20.4%	x	u	-13.7%[46.1 µM]	40.7%[38.3 µM]
CCCCCCCCCCCCCCCCOCC(CO)OC (centres undefined)	-4.9%	-7.0%	x	x	18.6%
CC(On1nnc2ccccc21)C(=O)N1CCN(Cc2ccccc2)CC1 (centres undefined)	0.708µM*	0.8%	u	9.5%	-4.6%
O=C(NNc1nc2cc3c(cc2s1)OCO3)c1ccccc1	x	u	-2.5%	-1.4%	6.0%
COc1ccc(CCNC(=O)c2c(C)nc3ccccn23)cc1	-0.8%	-4.3%[57.5 µM]	-8.4%	28.9%	4.2%
COc1ccc(CNC(=O)Cn2cnc3c(=O)n(C)c(=O)n(C)c32)cc1	-10.0%[0.074 µM]	x	0.631µM*	4.8%[46.1 µM]	4.2%[38.3 µM]
CCc1ccc(OCC(=O)Nc2ccc(-c3nc4ccccc4o3)c(O)c2)cc1	-25.6%	x	0.4%	-5.7%[46.1 µM]	5.62µM*
c1cc2[nH]snc2c2nc(C3CC3)nc12	9.5%	x	11.2µM*	13.7%[46.1 µM]	-9.2%[38.3 µM]
C=CCC(O)(C#Cc1ccccc1)c1ccccc1 (centres undefined)	-12.3%	-7.3%	x	x	7.9%
CN(C)c1ccc(C2(c3ccc(N(C)C)cc3)OC(=O)c3cc(N(C)C)ccc32)cc1	6.5%	x	x	x	8.4%
COc1cccc(Cn2c(=O)c(CCc3ccccc3)nc3cnc(N4CCOCC4)nc32)c1	-27.6%	x	x	x	11.2%
SMILES	HTT cytoprotect	ERK EGF block	HTT aggregate	NPSR antag	IMPase Li cell
COc1ccc(N2CCC(CNC(=S)Nc3cc(C)cc(C)c3)C2)cc1 (centres undefined)	15.9%[10 µM]	14.1µM*	23.8%[9.22 µM]	-52.5%	x
NC(=[SH+])N=N/C=C1/C=CC=CN1.O=S(=O)(O)O.[Fe]	x	x	x	x	-4.8%
Cc1ccc2nc(N3C(=O)C(O)=C(C(=O)c4cc5ccccc5o4)C3c3cccs3)sc2c1 (centres undefined)	-5.5%	x	-4.2%	1.8%[46.1 µM]	-25.4%[38.3 µM]
CCOc1ccc(N=c2cc(-c3ccc(OC)cc3)oc3ccccc23)cc1	-8.2%[10 µM]	u	3.16µM*	-20.4%[46.1 µM]	18.1%
COc1ccc(CNC(=O)c2c(C)nc3ccccn23)cc1	22.1%[10 µM]	2.5%	25.1µM*	11.6%[46.1 µM]	3.4%
CN=C1C=CC(=C(c2ccc(N(C)C)cc2)c2ccc(N(C)C)cc2)C=C1	-98.7%	x	8.91µM*	x	x
CCOc1ccc(N=Nc2c(=O)[nH]n3c(=O)c4c([nH]c23)CCCC4)cc1	x	4.4%	u	-31.3%	6.8%
COc1ccc(S(=O)(=O)Nc2cccc(SC)c2)cc1OC	5.3%[10 µM]	1.2%	0.708µM*	-3.2%[46.1 µM]	-0.6%
O=C(C1=C(O)C(=O)N(CCc2ccccc2)C1c1ccncc1)c1cc2ccccc2o1 (centres undefined)	-45.2%[1.9 µM]	-4.5%	19.2%[9.22 µM]	-47.2%	4.47µM*
CCCCc1nc2c(c3c1C[C@H](C)OC3)CN(C(=O)Nc1ccc(OC)cc1)CC2	-24.3%[10 µM]	x	x	x	6.0%
CCOc1ccc(/C=C2/SC(=O)NC2=S)cc1	-21.2%[10 µM]	u	-20.7%	-48.9%	8.1%
Cc1noc(C)c1-c1nc(NCCN2CCOCC2)c2ccccc2n1	-13.0%	x	x	x	0.9%
CC/C(=N\NC(=O)C(N)=O)c1ccccc1O	x	4.8%	10µM*	-1.1%	0.9%
C=CCn1c(=NC(=O)c2cc(Cl)sc2Cl)sc2cc(S(N)(=O)=O)ccc21	22.1%[10 µM]	2.1%	2.9%	-38.0%	3.0%
CN1CCN(c2ncc3nc(-c4ccc(F)cc4)c(=O)n(Cc4cccs4)c3n2)CC1	-74.5%	x	x	x	38.0%
CCCCCCCCCCCC[n+]1ccc2ccccc2c1	-97.5%	x	7.08µM*	x	x
COCCN1C(=O)/C(=C/c2ccc(OCc3ccc(C(=O)O)cc3)c(OC)c2)SC1=Nc1ccccc1	x	-7.4%	u	12.6µM*	7.4%
O=C(NNC(=S)NCc1ccccc1)c1ccccc1OC(F)F	x	8.9%	-2.8%	12.2%	2.8%
CCN(CC)Cc1c(O)ccc2c(=O)c(Oc3ccccc3OC)coc12	13.7%	x	10.9%	1.4%[46.1 µM]	u
CCOc1cccc(CN2CCN(c3cccc(C(F)(F)F)c3)CC2)c1O	-0.7%[0.074 µM]	x	-8.0%	10µM*	38.5%[38.3 µM]
Nc1nnc(CCOc2ccccc2Cl)s1	-92.5%[10 µM]	x	u	-1.8%[46.1 µM]	-29.6%[38.3 µM]
Cn1c(=O)c(-c2cc(Br)ccc2N)nc2ccccc21	-3.9%[10 µM]	x	12.6µM*	-1.0%[46.1 µM]	3.4%[38.3 µM]
